# PubChem BioAssay (NCATS)
# Records with an inconclusive call do not appear. A call without a number means that no potency is given here. Calls of active or inactive are those of the source. Calls come from the whole dose curve; as a rule, active = well fitted inhibition curve with a large enough effect; inconclusive = small, poorly fitted or top-dose-only effect; inactive = flat fitted curve, though single readings scatter. Peptide text beside a SMILES is read from it.
# System: GB4
# Assay: qHTS profiling for inhibitors of Plasmodium falciparum proliferation (AID 504749); note: nearly all actives have a fitted effect of over 60% in size
# Conditions: P. falciparum in erythrocytes, SYBR Green DNA, 72 h; series mostly up to 12.8 µM
# Procedure, shortened: (§1)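 Readout was DNA-dye fluorescence from lysed cultures, ex 485/em 535 nm. Parasitized red cells had grown 72 h with compound; data scaled between 0.29 uM artemisinin and DMSO wells and corrected using vehicle-only plates.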
# Potency is the fitted concentration of half-maximal effect.
row,Structure (SMILES),Potency
1,CCC(C)C(=O)OC1CCC=C2C=CC(C)C(CCC3CC(O)CC(=O)O3)[C@@H]21 (stereo not given in full),inactive
2,C[C@]1(c2ccccc2)OC(C(=O)O)=CC1=O,inactive
3,OCC1OC([S-])[C@H](O)C(O)C1O.[Au+] (stereo not given in full),inactive
4,COC(=O)N/N=C/C1=C[N+](=O)c2ccccc2[N+]1=O,inactive
5,CN1CC(=O)N=C1N,inactive
6,CNC1CC(N)[C@H](O)[C@@H](O[C@@H]2OC(CO)C3OC4(OC(C(N)CO)C(O)C(O)C4O)O[C@@H]3[C@H]2O)C1O (stereo not given in full),inactive
7,COC1C=CO[C@@]2(C)Oc3c(C)c(O)c4c(O)c(c(C=NN5CCN(C)CC5)c(O)c4c3C2=O)NC(=O)/C(C)=C\C=CC(C)C(O)[C@@H](C)C(O)C(C)[C@H](OC(C)=O)C1C (stereo not given in full),953 nM (active)
8,CCC(CCC(C)C1CCC2C3CC=C4CC(O)CC[C@@]4(C)C3CC[C@@]12C)C(C)C (stereo not given in full),inactive
9,O=C1OC(CO)C(O)C(O)C1O (stereo not given),inactive
10,COc1ccc(CC(N)C(=O)NC2C(CO)OC(n3cnc4c(N(C)C)ncnc43)C2O)cc1 (stereo not given),675 nM (active)
11,CCCC(=O)O[C@]1(C(=O)CO)CCC2[C@@H]3CCC4=CC(=O)CC[C@]4(C)C3C(O)C[C@]21C (stereo not given in full),inactive
12,COC(=O)C(Cc1ccccc1)NC(=O)C(N)CC(=O)O (stereo not drawn) (H-Asp-Phe-OMe; configuration not given here),inactive
13,CC[C@@]12CCCN3CCc4c(n(c5ccccc45)[C@](O)(C(=O)OC)C1)C32 (stereo not given in full),inactive
14,CC1(C)SC2C(N3C(=O)C(c4ccccc4)NC3(C)C)C(=O)N2C1C(=O)O (stereo not given),inactive
15,CC1CCC(C(C)C)C(=O)C1 (stereo not given),inactive
16,CC(=O)N[C@H](CC(C)C)C(=O)O,inactive
17,CC(C)C1CCC(C(=O)NC(Cc2ccccc2)C(=O)O)CC1 (stereo not given),inactive
18,COc1ccc2cc(C(C)CO)ccc2c1 (stereo not given),inactive
19,COc1ccc2cc1Oc1ccc(cc1)CC1c3c(cc4c(c3Oc3cc5c(cc3OC)CCN(C)C5C2)OCO4)CCN1C (stereo not given),6750 nM (active)
20,CNC1C(OC2C(O[C@@H]3C(O)C(O)[C@@H](N=C(N)N)C(O)C3N=C(N)N)OC(C)[C@@]2(O)CO)OC(CO)C(O)C1O (stereo not given in full),inactive
21,CC1C2CCC3C4CC=C5CC(N(C)C)CC[C@@]5(C)C4CC[C@@]32CN1C (stereo not given in full),inactive
22,C[C@]12C=CC(=O)C=C1CCC1C2C(O)C[C@]2(C)C1CC[C@]2(O)C(=O)CO (stereo not given in full),inactive
23,CN(C)CCc1c[nH]c2ccc(CC3COC(=O)N3)cc12 (stereo not given),inactive
24,NCC1CCC(N)C(O[C@@H]2C(O)[C@H](O[C@H]3OC(CO)C(O)C(N)C3O)[C@@H](N)C[C@H]2N)O1 (stereo not given in full),inactive
25,OCC1O[C@H](OC2C(CO)O[C@@](O)(CO)C2O)C(O)C(O)C1O (stereo not given in full),inactive
26,CC1(C)OC2CO[C@]3(COS(N)(=O)=O)OC(C)(C)OC3C2O1 (stereo not given in full),inactive
27,CC(=O)OC1CCC2C3CCc4cc(O)ccc4C3CCC12C (stereo not given),inactive
28,CN(C)CCCOC1C(C(O)CO)OC2OC(C)(C)O[C@@H]21 (stereo not given in full),inactive
29,COc1cc(C2c3cc4c(cc3C(O[C@@H]3OC5COC(c6cccs6)OC5C(O)C3O)C3COC(=O)C23)OCO4)cc(OC)c1O (stereo not given in full),2390 nM (active)

# System: HB3
# Assay: as above
# Conditions: P. falciparum in erythrocytes, SYBR Green DNA, 72 h; series mostly up to 12.8 µM
# Procedure, shortened: as §1
row,Structure (SMILES),Potency
1,CCC(C)C(=O)OC1CCC=C2C=CC(C)C(CCC3CC(O)CC(=O)O3)[C@@H]21 (stereo not given in full),inactive
2,C[C@]1(c2ccccc2)OC(C(=O)O)=CC1=O,inactive
3,OCC1OC([S-])[C@H](O)C(O)C1O.[Au+] (stereo not given in full),inactive
4,COC(=O)N/N=C/C1=C[N+](=O)c2ccccc2[N+]1=O,inactive
5,CN1CC(=O)N=C1N,inactive
6,CNC1CC(N)[C@H](O)[C@@H](O[C@@H]2OC(CO)C3OC4(OC(C(N)CO)C(O)C(O)C4O)O[C@@H]3[C@H]2O)C1O (stereo not given in full),inactive
7,COC1C=CO[C@@]2(C)Oc3c(C)c(O)c4c(O)c(c(C=NN5CCN(C)CC5)c(O)c4c3C2=O)NC(=O)/C(C)=C\C=CC(C)C(O)[C@@H](C)C(O)C(C)[C@H](OC(C)=O)C1C (stereo not given in full),447 nM (active)
8,CCC(CCC(C)C1CCC2C3CC=C4CC(O)CC[C@@]4(C)C3CC[C@@]12C)C(C)C (stereo not given in full),inactive
9,O=C1OC(CO)C(O)C(O)C1O (stereo not given),inactive
10,COc1ccc(CC(N)C(=O)NC2C(CO)OC(n3cnc4c(N(C)C)ncnc43)C2O)cc1 (stereo not given),1000 nM (active)
11,CCCC(=O)O[C@]1(C(=O)CO)CCC2[C@@H]3CCC4=CC(=O)CC[C@]4(C)C3C(O)C[C@]21C (stereo not given in full),inactive
12,COC(=O)C(Cc1ccccc1)NC(=O)C(N)CC(=O)O (stereo not drawn) (H-Asp-Phe-OMe; configuration not given here),inactive
13,CC[C@@]12CCCN3CCc4c(n(c5ccccc45)[C@](O)(C(=O)OC)C1)C32 (stereo not given in full),inactive
14,CC1(C)SC2C(N3C(=O)C(c4ccccc4)NC3(C)C)C(=O)N2C1C(=O)O (stereo not given),inactive
15,CC1CCC(C(C)C)C(=O)C1 (stereo not given),inactive
16,CC(=O)N[C@H](CC(C)C)C(=O)O,inactive

row,Structure (SMILES),Potency
1,CC(C)C1CCC(C(=O)NC(Cc2ccccc2)C(=O)O)CC1 (stereo not given),inactive
2,COc1ccc2cc(C(C)CO)ccc2c1 (stereo not given),inactive
3,COc1ccc2cc1Oc1ccc(cc1)CC1c3c(cc4c(c3Oc3cc5c(cc3OC)CCN(C)C5C2)OCO4)CCN1C (stereo not given),7080 nM (active)
4,CNC1C(OC2C(O[C@@H]3C(O)C(O)[C@@H](N=C(N)N)C(O)C3N=C(N)N)OC(C)[C@@]2(O)CO)OC(CO)C(O)C1O (stereo not given in full),inactive
5,CC1C2CCC3C4CC=C5CC(N(C)C)CC[C@@]5(C)C4CC[C@@]32CN1C (stereo not given in full),inactive
6,C[C@]12C=CC(=O)C=C1CCC1C2C(O)C[C@]2(C)C1CC[C@]2(O)C(=O)CO (stereo not given in full),inactive
7,COc1ccc2c(c1)N(C[C@@H](C)CN(C)C)c1ccccc1S2,inactive
8,CCOC(=O)C1=CC(OC(CC)CC)C(NC(C)=O)C(N)C1 (stereo not given),inactive
9,CN(C)CCc1c[nH]c2ccc(CC3COC(=O)N3)cc12 (stereo not given),inactive
10,NCC1CCC(N)C(O[C@@H]2C(O)[C@H](O[C@H]3OC(CO)C(O)C(N)C3O)[C@@H](N)C[C@H]2N)O1 (stereo not given in full),inactive
11,OCC1O[C@H](OC2C(CO)O[C@@](O)(CO)C2O)C(O)C(O)C1O (stereo not given in full),inactive
12,CC1(C)OC2CO[C@]3(COS(N)(=O)=O)OC(C)(C)OC3C2O1 (stereo not given in full),inactive
13,CC(=O)OC1CCC2C3CCc4cc(O)ccc4C3CCC12C (stereo not given),inactive
14,CN(C)CCCOC1C(C(O)CO)OC2OC(C)(C)O[C@@H]21 (stereo not given in full),inactive
15,COc1cc(C2c3cc4c(cc3C(O[C@@H]3OC5COC(c6cccs6)OC5C(O)C3O)C3COC(=O)C23)OCO4)cc(OC)c1O (stereo not given in full),3160 nM (active)
